Results from PubChem BioAssay (Tox21).
Records with an inconclusive call do not appear. Active and inactive are the calls of the source. Calls follow the shape of the dose curve; as a rule, active = well fitted curve in the direction sought with a large enough effect in the repeat runs; inconclusive = weak or mixed curves; inactive = no such curve, though single readings can be large; an effect the other way counts as inactive or inconclusive.

Experiments:
[1] = qHTS RealTime-Glo MT Cell Viability Assay in HEK293 cells - 0 hour (AID 1224880); also: nearly all actives have a fitted effect of over 45% in size; also: potency is read from the fitted curve at half-maximal effect; as to activity change, negative = cytotoxicity: top concentration of the series differs between compounds
In short: (§1)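 qHTS format; HEK293 cells with NanoLuc/prosubstrate reagent, 37 C/5% CO2 for 5 h pre-dosing; compounds 23 nL in DMSO; luminescence at each time point reflects viable cells.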

[2] = A CellTox Green Cytotoxicity Assay to monitor cytotoxicity in HEK293 cells - 32 hour (AID 1224881); also: nearly all actives have a fitted effect of over 40% in size
In short: (§2)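 Each value comes from one timepoint of a single continuous run in which HEK293 cells with CellTox Green were exposed to compound for up to 40 h at 37 C, dye fluorescence rising with cell death.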

[3] = A CellTox Green Cytotoxicity Assay to monitor cytotoxicity in HepG2 cells - 0 hour (AID 1224882); also: nearly all actives have a fitted effect of over 35% in size
In short: (§3)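 Continuous culture of HepG2 cells with a membrane-impermeant DNA dye; rising fluorescence marks dead cells. Compound exposure lasted up to 40 h at 37 C, with reads every 8 h from 0 h.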

[4] = A CellTox Green Cytotoxicity Assay to monitor cytotoxicity in HepG2 cells - 32 hour (AID 1224883); also: nearly all actives have a fitted effect of over 50% in size
In short: as §3

[5] = A CellTox Green Cytotoxicity Assay to monitor cytotoxicity in HEK293 cells - 8 hour (AID 1224884); also: nearly all actives have a fitted effect of over 35% in size
In short: as §2

[6] = qHTS RealTime-Glo MT Cell Viability Assay in HepG2 cells - 16 hour (AID 1224885); also: nearly all actives have a fitted effect of over 50% in size
In short: (§4)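 HepG2 cells (600/well) were dispensed with RealTime-Glo reagents, incubated 5 h at 37 °C, then treated with compounds in DMSO for up to 40 h. Nonlytic NanoLuc luminescence reflecting viable cells was read at each stated time point.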

[7] = qHTS RealTime-Glo MT Cell Viability Assay in HEK293 cells - 24 hour (AID 1224886); also: top concentration of the series differs between compounds; nearly all actives have a fitted effect of over 50% in size
In short: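 HEK293 cells seeded with NanoLuc/prosubstrate reagent, rested 5 h at 37 C, then dosed and kept at 37 C up to 40 h. Nonlytic real-time luminescence from viable cells read at 0, 8, 16, 24, 32 and 40 h.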

[8] = qHTS RealTime-Glo MT Cell Viability Assay in HEK293 cells - 8 hour (AID 1224887); also: top concentration of the series differs between compounds; nearly all actives have a fitted effect of over 50% in size
In short: as §1

[9] = A CellTox Green Cytotoxicity Assay to monitor cytotoxicity in HEK293 cells - 16 hour (AID 1224888); also: nearly all actives have a fitted effect of over 35% in size
In short: as §2

[10] = qHTS RealTime-Glo MT Cell Viability Assay in HepG2 cells - 0 hour (AID 1224889); also: nearly all actives have a fitted effect of over 50% in size; also: potency is read from the fitted curve at half-maximal effect
In short: as §4
% is scaled to controls: 0 for no effect and ±100 for the full control effect.

CC/C=C\CC/C=C/C(OCC)OCC
inactive: Potency [1] | Potency [2] | Potency [3] | Potency [4] | Potency [5] | Potency [6] | Potency [7] | Potency [8] | Potency [9] | Potency [10]

CC(C)NC(=O)NC(C)C
inactive: Potency [1] | Potency [2] | Potency [3] | Potency [4] | Potency [5] | Potency [6] | Potency [7] | Potency [8] | Potency [9] | Potency [10]

CCSC(=O)N(CC(C)C)CC(C)C
inactive: Potency [1] | Potency [2] | Potency [3] | Potency [4] | Potency [5] | Potency [6] | Potency [7] | Potency [9] | Potency [10]

CC(C)NCCCC1(C(N)=O)c2ccccc2-c2ccccc21
inactive: Potency [1] | Potency [2] | Potency [3] | Potency [4] | Potency [5] | Potency [6] | Potency [7] | Potency [8] | Potency [9] | Potency [10]

N=C(N)c1ccc(OCCCOc2ccc(C(=N)N)cc2)cc1
inactive: Potency [1] | Potency [2] | Potency [3] | Potency [4] | Potency [5] | Potency [6] | Potency [7] | Potency [8] | Potency [9] | Potency [10]

c1ccc(CC2=NCCN2)cc1
inactive: Potency [1] | Potency [2] | Potency [3] | Potency [4] | Potency [5] | Potency [6] | Potency [7] | Potency [8] | Potency [9] | Potency [10]

Cc1cc(O)cc2c1O[C@](C)(CCC[C@H](C)CCC[C@H](C)CCCC(C)C)CC2
inactive: Potency [1] | Potency [2] | Potency [3] | Potency [4] | Potency [5] | Potency [6] | Potency [7] | Potency [8] | Potency [9] | Potency [10]

CCN1CCC[C@H]1CNC(=O)c1cc(S(N)(=O)=O)ccc1OC
inactive: Potency [1] | Potency [2] | Potency [3] | Potency [4] | Potency [5] | Potency [6] | Potency [7] | Potency [9] | Potency [10]

COC(=O)CC(C)=O
inactive: Potency [1] | Potency [2] | Potency [3] | Potency [4] | Potency [5] | Potency [6] | Potency [7] | Potency [8] | Potency [9] | Potency [10]

CCCN(CCC)CCc1cccc2c1CC(=O)N2
inactive: Potency [1] | Potency [2] | Potency [3] | Potency [4] | Potency [5] | Potency [6] | Potency [7] | Potency [8] | Potency [9] | Potency [10]

Nc1ccc(S(=O)(=O)Nc2ccnn2-c2ccccc2)cc1
inactive: activity change, negative = cytotoxicity [1] 3.82% [at 15.8 µM] | Potency [2] | cytotoxicity [3] 3.97% [at 15.8 µM] | cytotoxicity increase [4] 3.28% [at 15.8 µM] | cytotoxicity increase [5] 1.9% [at 15.8 µM] | activity change, negative = cytotoxic [6] -1.35% [at 15.8 µM] | activity change, negative = cytotoxicity [7] 7.4% [at 15.8 µM] | activity change, negative = cytotoxicity [8] 7.76% [at 15.8 µM] | activity change [9] 2.29% [at 15.8 µM, hits give high values] | activity change, negative = cytotoxicity [10] -1.91% [at 15.8 µM]

CCCCCCCCCCCCCC=O
inactive: activity change, negative = cytotoxicity [1] 8.28% [at 6.97 µM] | cytotoxicity increase [2] -0.0239% [at 6.97 µM] | cytotoxicity [3] 11.5% [at 6.97 µM] | cytotoxicity increase [4] 1.86% [at 6.97 µM] | cytotoxicity increase [5] -1.61% [at 6.97 µM] | activity change, negative = cytotoxic [6] 0.224% [at 6.97 µM] | activity change, negative = cytotoxicity [7] 6.14% [at 6.97 µM] | activity change, negative = cytotoxicity [8] 2.94% [at 6.97 µM] | activity change [9] -6.87% [at 6.97 µM, hits give high values] | activity change, negative = cytotoxicity [10] 15.5% [at 6.97 µM]

O=C1CCCCCCCCCCCN1
inactive: Potency [1] | Potency [2] | Potency [3] | Potency [4] | Potency [5] | Potency [6] | Potency [7] | Potency [8] | Potency [9] | Potency [10]

CCCCCOC(=O)CCCCC
inactive: Potency [1] | Potency [2] | Potency [3] | Potency [4] | Potency [5] | Potency [7] | Potency [8] | Potency [9] | Potency [10]

CCCCCCCCCCCCN(CCCCCCCCCCCC)CCCCCCCCCCCC
inactive: Potency [1] | Potency [2] | Potency [3] | Potency [4] | Potency [5] | Potency [7] | Potency [8] | Potency [9] | Potency [10]

COc1ccc2c(c1)c(CC(=O)OCC(=O)O)c(C)n2C(=O)c1ccc(Cl)cc1
inactive: Potency [1] | Potency [2] | Potency [3] | Potency [4] | Potency [5] | Potency [6] | Potency [7] | Potency [9] | Potency [10]

N[C@@H](C(=O)N[C@@H]1C(=O)N2C(C(=O)O)=C(Cl)CS[C@H]12)c1ccccc1
inactive: activity change, negative = cytotoxicity [1] 12.5% [at 6.97 µM] | cytotoxicity increase [2] -0.855% [at 6.97 µM] | cytotoxicity [3] -11.9% [at 6.97 µM] | cytotoxicity increase [4] -17.5% [at 6.97 µM] | cytotoxicity increase [5] 0.155% [at 6.97 µM] | activity change, negative = cytotoxicity [7] 7.93% [at 6.97 µM] | activity change, negative = cytotoxicity [8] 11.8% [at 6.97 µM] | activity change [9] 1.42% [at 6.97 µM, hits give high values] | activity change, negative = cytotoxicity [10] 1.57% [at 6.97 µM]

Cn1c(N)c(N=O)c(=O)n(C)c1=O
inactive: Potency [1] | Potency [2] | Potency [3] | Potency [4] | Potency [5] | Potency [7] | Potency [8] | Potency [9] | Potency [10]

Cc1cnc(NS(=O)(=O)c2ccc(N)cc2)nc1
inactive: Potency [1] | Potency [2] | Potency [3] | Potency [4] | Potency [5] | Potency [6] | Potency [7] | Potency [9] | Potency [10]

c1cnc(N2CCN(Cc3ccc4c(c3)OCO4)CC2)nc1
inactive: Potency [1] | Potency [2] | Potency [3] | Potency [4] | Potency [5] | Potency [7] | Potency [8] | Potency [9] | Potency [10]

O=C1NC(=O)[C@@]2(CCOc3ccc(F)cc32)N1
inactive: Potency [1] | Potency [2] | Potency [3] | Potency [4] | Potency [5] | Potency [6] | Potency [7] | Potency [9] | Potency [10]

Nc1c2c(nc3ccccc13)CCCC2O (configuration not stated)
inactive: Potency [1] | Potency [2] | Potency [3] | Potency [4] | Potency [5] | Potency [6] | Potency [7] | Potency [9] | Potency [10]

CCCC(=O)O[C@]1(C(=O)CO)CC[C@H]2[C@@H]3CCC4=CC(=O)CC[C@]4(C)[C@H]3[C@@H](O)C[C@@]21C
inactive: Potency [2] | Potency [3] | Potency [4] | Potency [5] | Potency [7] | Potency [8] | Potency [9]
active: Potency [1] 10.7 µM | Potency [10] 2.13 µM

CCOC(=O)c1c(C)n(C)c2ccc(O)cc12
inactive: Potency [1] | Potency [2] | Potency [3] | Potency [4] | Potency [5] | Potency [7] | Potency [8] | Potency [9] | Potency [10]

CC(=O)N(CC(O)CO)c1c(I)c(C(=O)NCCO)c(I)c(C(=O)NCC(O)CO)c1I (configuration not stated)
inactive: Potency [1] | Potency [2] | Potency [3] | Potency [4] | Potency [5] | Potency [7] | Potency [8] | Potency [9] | Potency [10]

O=Cc1cccc([N+](=O)[O-])c1
inactive: Potency [1] | Potency [2] | Potency [3] | Potency [4] | Potency [5] | Potency [7] | Potency [8] | Potency [9] | Potency [10]

CC(C)c1cc2c(cc1S(=O)(=O)O)[C@@]1(C)CCC[C@@](C)(C(=O)O)[C@@H]1CC2
inactive: Potency [1] | Potency [2] | Potency [3] | Potency [4] | Potency [5] | Potency [6] | Potency [7] | Potency [9] | Potency [10]

C=CCS(=O)(=O)O
inactive: Potency [1] | Potency [2] | Potency [3] | Potency [4] | Potency [5] | Potency [6] | Potency [7] | Potency [9] | Potency [10]

CCN(CC)CCOCCOC(=O)C1(c2ccccc2)CCCC1
inactive: Potency [1] | Potency [2] | Potency [3] | Potency [4] | Potency [5] | Potency [6] | Potency [7] | Potency [9] | Potency [10]
